# Screens (PubChem BioAssay)
# An excerpt weighted towards active compounds, which were near 3.5% of everything screened.
# Anthrax LF inh2: Bacillus anthracis LF protease inhibitors, primary screen, biochemical, multiplex microsphere, MLPCN library | actives 0.12% (n = 360,000) | multiplex microsphere protease cleavage assay | inhibition, % at 10 µM; further: plate controls were buffer without enzyme for full effect and enzyme alone for no effect
# Autofluor counter: counter-screen for toxin protease inhibitors: compound fluorescence | compound autofluorescence counterscreen, microsphere flow cytometry; hits give high values | fluorescence intensity (no concentration beside the values) | actives 3.1% (n = 360,000) | AID 624483; in the data active means fluorescence intensity above about 16000; inconclusive means no clear call, values can overlap the other calls
# BoNT-A LC inh2: BoNT/A light chain protease inhibitors, primary screen, biochemical, flow cytometry, MLPCN library. multiplex microsphere protease substrate cleavage. inhibition, % at 10 µM. AID 588499, 2011. actives 0.17% (n = 360,000). Botulinum neurotoxin type A light chain protease (Clostridium botulinum A str. ATCC 3502); further: plate controls were buffer without enzyme for full effect and enzyme alone for no effect
# BoNT F protease: BoNT/F light chain protease inhibitors, primary screen, biochemical, flow cytometry, MLPCN library | Multiplex microsphere protease cleavage assay | inhibition, % at 10 µM | actives 0.22% (n = 360,000) | AID 588497, 2011; in the data active means inhibition above about 35%, passing the limit was not always enough; inconclusive means no clear call, values can overlap the other calls; further: plate controls were buffer without enzyme for full effect and enzyme alone for no effect
# An asterisk follows results filed as active; ? = inconclusive. Unless noted, no stated cut-off is given here; in the data, active means inhibition above about 30%; inconclusive means no clear call, values can overlap the other calls; inactive means below that.
SMILES,Anthrax LF inh2,Autofluor counter,BoNT-A LC inh2,BoNT F protease
C=CCn1c(O)c(C(C)=NCc2cccnc2)c(=O)[nH]c1=O,-1.9,17471*,-1.8,-3.5
Nc1c(C(=O)NCc2ccc(F)cc2)c2nc3ccccc3nc2n1CCCN1CCOCC1,2.1,23744*,4.5,-1.6
O=C(OCc1ccccc1)c1cccc(-c2nnc(-c3ccccc3)o2)c1,-1.3,23216*,?,-3.2
Cc1cnc(C(=O)Nc2ccc(F)cc2)cn1,2.5,21955*,3.1,6.0
COc1ccc(CCN2CC3=C(C2=O)C(c2ccccc2)NC(=O)N3C)cc1OC (configuration not stated),-3.3,7179,-1.6,-6.7
CCOC(=O)c1c(-c2ccc(C)o2)csc1NC(=S)NC(=O)N(C)C,-1.0,18614*,5.7,8.5
c1ccc(OCCCCN2CCOCC2)cc1,-1.8,16576*,-0.6,0.9
O=C(NCc1ccc(Cl)c(Cl)c1)c1cc(C2CCCCN2C(=O)c2cccs2)on1 (configuration not stated),-5.6,10010,-8.1,-39.0
CCc1nc2ccc(C(=O)NCCOc3ccc(OC)cc3)cn2c1N(CC)CCN(C)C,0.1,3665,0.3,-1.9
COc1ccccc1-c1c(C)oc2c(CN3CCN(CCO)CC3)c(O)ccc2c1=O,-11.0,3251,-0.2,-8.9
Cc1nc(N2CCOCC2)[nH]c(=O)c1CCC(C)C,-1.3,16493*,0.3,2.6
CCCCc1c(-c2cccc(Br)c2)ncn1CCc1ccccc1OC,-3.4,6068,-1.1,-5.0
CCc1ccc(N2C(=O)CC(=O)NC2=O)cc1,-1.1,3463,-0.5,-14.0
Cc1ccn(-c2ccc([N+](=O)[O-])cc2)n1,-2.3,20585*,0.2,-0.9
CNc1nc2c(c(=O)n(C)c(=O)n2C)n1CCCc1ccccc1,-3.9,4142,-2.4,?
c1ccc2c(c1)[nH]c1c(N3CCOCC3)ncnc12,1.5,6374,-0.9,-11.6
COc1ccc(-c2c(C)nn(-c3ccccc3)c2N)cc1,-1.2,20023*,?,5.1
Cc1ccc2nc(/C(C#N)=C\c3cc(C)n(-c4cccc([N+](=O)[O-])c4)c3C)[nH]c2c1,-3.2,16239*,?,-4.8
Cc1ccc(S(=O)(=O)Oc2ccc(/C=C3\N=C(c4cccc(C)c4)OC3=O)cc2)cc1,3.2,21802*,3.8,3.6
CCN(CC(=O)Nc1ccc2c(c1)OCCO2)Cc1cc(=O)oc2c(C)c(C)ccc12,-1.9,20523*,?,9.4
Cc1ccc(S(=O)(=O)N2CCCCC2C(=O)NCc2ccco2)cc1 (configuration not stated),-4.8,4340,1.0,-4.2
O=C(CCCOc1ccc(Cl)cc1Cl)NCCc1ccccn1,-10.5,3825,-1.3,10.1
CCOc1ccc(C(=S)N2CCOCC2)cc1OCC,1.5,23260*,-0.7,-0.1
CCC(=O)OCc1c(C(F)(F)F)nn(C)c1Sc1ccc(F)cc1,-9.9,8845,0.5,-3.9
Cc1snc(SCC(=O)N/N=C(\N)COc2cccc(C(F)(F)F)c2)c1C#N,1.0,20365*,?,-1.1
SMILES,Anthrax LF inh2,Autofluor counter,BoNT-A LC inh2,BoNT F protease
N#CC1=C(N)Oc2n[nH]c(-c3ccccc3)c2C1c1cccc(OC(=O)N2CCOCC2)c1 (configuration not stated),-4.0,16755*,-2.4,-6.1
CC1=CCC(C(=O)O)(C(=O)N/N=C/c2cccs2)C(c2ccc(Cl)cc2)C1 (configuration not stated),-2.5,19841*,1.7,0.2
O=C(c1ccccc1)[C@@H]1[C@@H](C(=O)c2ccc(F)cc2)[C@@]2(C(=O)Nc3ccccc32)[C@H]2c3ccccc3C=CN12,29.3,7809,39.2*,17.3
CNC(=O)COc1ccccc1C(=O)Nc1ccc2c(c1)oc1ccccc12,-0.8,16632*,-0.9,-5.0
COc1ccc(-c2cc(C3CCN(c4ccc(C(C)=O)cc4[N+](=O)[O-])CC3)[nH]n2)cc1,-11.9,5963,-0.3,-1.4
CCOc1ccccc1CNC(=O)C1CCC(=O)N1C(C)C (configuration not stated),0.2,22457*,2.9,6.8
CCc1cc(C(=O)NNC(=S)NC2CCCCC2)cs1,-2.2,5937,-2.5,-7.0
CCOC(=O)Cc1csc(NC(=O)c2ccc(S(=O)(=O)N3CCCCC3)cc2)n1,2.2,22414*,?,1.4
CCOc1ccc(C2=Nn3c(nnc3-c3ccccn3)SC2)cc1,-1.4,3895,-0.9,-20.0
Cc1cccc(C)c1OCCCCc1c(C)n[nH]c1C,-7.8,22821*,0.5,-5.4
Cc1cc(S(=O)(=O)NCC(C)C)ccc1OCC(=O)N1CCOCC1,6.2,3940,1.6,?
COCCNC(=O)C1(C)CCCN(C(=O)c2ccccc2)C1 (configuration not stated),-8.4,3353,0.0,-8.6
O=C1N=C(N2CCOCC2)SC1=C1CCCCC1,-1.4,20921*,1.3,4.1
CC(=O)c1cccc(NC(=O)c2ccc(-c3c(C)noc3C)c3ccoc23)c1,-4.5,3817,-0.3,-8.4
Cc1ccccc1Oc1ccc2c(c1)[C@@H]1C[C@H](N(C)C(=O)c3ccco3)[C@H]([C@H](C)O)C(=O)N1CC2,0.2,3970,-0.1,-4.9
C=CCOc1ccc(/C(CC)=N/O)c(OC)c1,-2.5,23301*,?,0.6
COc1ccc(S(=O)(=O)NCc2cccnc2)cc1NC(=O)c1ccccc1C,-14.5,3525,-1.0,-7.2
O=C(c1cccn2c(=O)c3cc(Br)ccc3nc12)N1CCN(c2ccccn2)CC1,0.8,18386*,7.1,11.2
O=C(Nc1ccon1)c1ccccc1F,2.8,23297*,0.7,-1.2
CC(=O)NCCOC(=O)Nc1cccnc1,-0.1,5709,0.5,-3.2
O=C(O)Cn1c2c(c3ccccc31)CSc1ccc(Cl)cc1-2,-9.5,4006,0.5,11.8
CCOC(=O)N1CCN(C(=O)COc2ccc(S(=O)(=O)NCC(C)C)cc2C)CC1,-0.6,21204*,-1.5,-3.3
O=C(CSc1nc2ccccc2c(=O)n1CCCC(=O)N1CCCC1)NCc1ccco1,-2.4,23337*,-0.5,-1.2
CC1CCC(C(C)C)C(NC(=O)c2ccncc2)C1 (configuration not stated),-4.7,6260,-0.5,-3.0
O=C1C2C3C=CC(C3=C(c3ccccc3)c3ccccc3)C2C(=O)N1CCO (configuration not stated),-1.3,16812*,-0.8,-0.4
SMILES,Anthrax LF inh2,Autofluor counter,BoNT-A LC inh2,BoNT F protease
COc1ccc(F)cc1-c1cc(C(=O)N2CCc3ccccc3C2)[nH]n1,-3.9,3799,0.0,-0.3
c1ccc2c(c1)oc1c(NCC3CCCO3)ncnc12 (configuration not stated),0.5,23180*,0.1,2.4
O=C(CSc1nc2ccccc2c(=O)[nH]1)Nc1ccc(S(=O)(=O)N2CCCC2)cc1,0.8,16902*,?,-2.8
C/C=C/c1c(F)c(F)c(Oc2ccc(C(=O)O)cc2)c(F)c1F,-7.0,21781*,2.9,2.3
CC(C)Nc1ncnc2c1ncn2[C@H]1CN(Cc2cccs2)C[C@@H](CO)O1,1.7,2957,0.5,4.9
Cc1cccc(Oc2coc3cc(OC(=O)c4cc5ccccc5oc4=O)ccc3c2=O)c1,-0.9,20697*,?,-1.2
